Only some compounds are listed: those with a hit (about 2.4% of all), similar ones and a draw of the others.
Epigenetic derep: derepresses silenced GFP reporter in murine cells; Potency, µM (highest dose often 53.9 µM), hits mostly activators; AID 1865; murine LDR cells, GFP reporter derepression, 30 h; actives 0.2% (n = 280,000); note: nearly all actives have a fitted effect of over 60% in size
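GFP-positive cell count by laser-scanning cytometry (objects 20–120 um) after 30 h, 37 C compound exposure of murine LDR cells; reporter is CMV-GFP integrated at a silenced locus, inducible by HDAC or DNMT inhibitors.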
A549 tox-1: counter-screen for Nrf2 inhibitors: cytotoxicity in A549 cells; A549 ARE-Fluc cells, CellTiter-Fluor viability, 18-24 h; Potency, µM (highest dose often 46 µM), most hits filed as inhibitors; actives 0.16% (n = 390,000); AID 504648
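A549 ARE_Fluc cells in 5% FBS OPTI-MEM were exposed to compounds in concentration-response for 18-24 h at 37 deg C. Viability was read by CellTiter-Fluor fluorescence (Ex 405/Em 525) after 30 min, before the luciferase read.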
Nrf2 activator: activates Nrf2 signaling; AREc32 ARE-luciferase reporter (MCF7-derived line), luminescence, 24 h; Potency, µM (series often up to 46.1 µM), hits mostly activators; actives 0.31% (n = 410,000); AID 624171; note: nearly all actives have a fitted effect of over 65% in size
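Steps: seed AREc32_Fluc cells (1000/well, 5% FBS OPTI-MEM); incubate overnight at 37 deg C; add 23 nL compound; incubate 24 hr; add Steady-Glo; hold 30 min RT; read luminescence.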
Nrf2 inh: Nrf2 pathway inhibition; A549 ARE-Fluc reporter, luciferase luminescence, 18-24 h; Potency, µM (titrated, usually from 46 µM), most hits filed as inhibitors; actives 2.1% (n = 360,000); AID 504444; note: nearly all actives have a fitted effect of over 60% in size
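In this cell-based qHTS, ARE-driven firefly luciferase in A549 cells reports Nrf2 activity; the luminescent signal after BugLite lysis is the measured value, with a prior CellTiter-Fluor read for cell health.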
PINK1 expr mod: modulators of PINK1 expression; PINK1 immunofluorescence, high-content cytometry, 24 h; Potency, µM (series often up to 76.6 µM), most hits filed as activators; AID 624263; actives 0.2% (n = 410,000); active = well fitted activation curve with a large enough effect; inconclusive = small, poorly fitted or top-dose-only effect; cell line not stated here; note: nearly all actives have a fitted effect of over 65% in size
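Fluorescence from anti-PINK1 antibody, together with nuclear and cell stains, was scanned on a laser-scanning cytometer. Before staining, stable-line cells were incubated 24 hours with compounds at 5 concentrations; primary antibody 12 h at 10 degrees C.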
FLuc enzyme inh: counter-screen for Nrf2 inhibitors: firefly luciferase enzyme inhibition; shares compounds with Nrf2 inh; purified firefly luciferase, luminescence inhibition; Potency, µM (highest dose often 57.5 µM), hits mostly inhibitors; actives 4% (n = 1,400); AID 720522; note: nearly all actives have a fitted effect of over 65% in size
Target sequence (P08659 whole entry, looked up): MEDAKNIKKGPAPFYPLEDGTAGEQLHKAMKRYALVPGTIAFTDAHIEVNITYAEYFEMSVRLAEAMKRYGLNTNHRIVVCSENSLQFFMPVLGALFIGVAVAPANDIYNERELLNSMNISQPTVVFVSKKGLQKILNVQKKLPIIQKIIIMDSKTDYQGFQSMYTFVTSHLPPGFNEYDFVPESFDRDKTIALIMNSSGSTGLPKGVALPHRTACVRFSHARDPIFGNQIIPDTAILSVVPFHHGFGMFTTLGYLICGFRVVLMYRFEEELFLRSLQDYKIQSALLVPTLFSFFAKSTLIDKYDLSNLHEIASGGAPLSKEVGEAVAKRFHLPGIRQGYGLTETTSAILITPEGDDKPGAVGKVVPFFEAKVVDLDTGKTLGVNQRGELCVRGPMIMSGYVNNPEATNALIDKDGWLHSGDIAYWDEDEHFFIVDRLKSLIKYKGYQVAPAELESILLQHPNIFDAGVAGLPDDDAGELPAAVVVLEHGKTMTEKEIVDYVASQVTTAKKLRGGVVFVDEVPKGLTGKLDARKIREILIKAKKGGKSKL
A549 tox-2: A549 cytotoxicity, Nrf2 inhibitor counterscreen; actives 2% (n = 1,400); Potency, µM (top dose mostly 46.1 µM), usual class: inhibitors; shares compounds with Nrf2 inh; A549 ARE-Fluc cells, cytotoxicity counterscreen;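 note: cells exposed to compounds for 18 to 24 hours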
Nrf2 ARE inh: reduces Nrf2 ARE reporter signal in A549 cells. shares compounds with Nrf2 inh. A549 ARE-firefly luciferase reporter, luminescence. Potency, µM (titrated, usually from 46.1 µM), most hits filed as inhibitors. actives 74% (n = 1,400). AID 720524; note: nearly all actives have a fitted effect of over 65% in size
Numbers stand for hits. Unless noted, calls come from the whole dose curve; as a rule, active = well fitted curve in the direction sought with a large enough effect; inconclusive = small, poorly fitted or top-dose-only effect, or another doubt; inactive = no such curve, though single readings can be large; an effect the other way counts as inactive or inconclusive.

Results for C1=C/C(=C2/C=Cc3ccccc32)c2ccccc2N1 ?
FLuc enzyme inh: inactive; A549 tox-2: inconclusive; Nrf2 ARE inh: 6.51µM

How did COc1ccccc1CN1CCOc2ccc(C(C)(O)COc3ccccc3)cc2C1 (configuration not stated) do in these assays?
PINK1 expr mod: inactive

Results for O=C(OCCOc1ccc(Cl)cc1)c1cc(S(=O)(=O)N2CCCCC2)ccc1N1CCOCC1 ?
A549 tox-1: inactive; Nrf2 activator: inactive; Nrf2 inh: 8.2µM; PINK1 expr mod: inactive; FLuc enzyme inh: inactive; A549 tox-2: inactive; Nrf2 ARE inh: 8.2µM

Results for COc1ccc(/C=C/c2ccc3ccccc3n2)cc1OC ?
PINK1 expr mod: inactive

Results for COc1ccc(N2CCN(C(=O)CSc3c4c(nc5ccc(Cl)cc35)CCCC4)CC2)cc1 ?
Epigenetic derep: inactive; A549 tox-1: inactive; Nrf2 activator: inconclusive; Nrf2 inh: inconclusive; PINK1 expr mod: inactive

How did N#Cc1nc(N2CCCCC2)nc(N2CCCCC2)n1 do in these assays?
A549 tox-1: inactive; Nrf2 inh: 2.1µM; PINK1 expr mod: inactive; FLuc enzyme inh: inactive; A549 tox-2: inactive; Nrf2 ARE inh: 5.2µM

How did C/C(=N\NC(=O)COc1ccccc1-c1ccccc1)c1ccccn1 do in these assays?
Epigenetic derep: inconclusive; A549 tox-1: inconclusive; Nrf2 activator: inconclusive; Nrf2 inh: 4.6µM; PINK1 expr mod: inactive; FLuc enzyme inh: inactive; A549 tox-2: inactive; Nrf2 ARE inh: 1.3µM

Results for O=C(Nc1ccccc1F)Nc1ccccc1N1CCCCC1 ?
Epigenetic derep: inactive; A549 tox-1: inconclusive; Nrf2 activator: inactive; Nrf2 inh: 5.8µM; PINK1 expr mod: inactive; FLuc enzyme inh: inactive; A549 tox-2: inactive; Nrf2 ARE inh: inconclusive

How did CSCc1nnc(NC(=O)c2ccc(S(=O)(=O)N(CC(C)C)CC(C)C)cc2)o1 do in these assays?
Epigenetic derep: inactive

Results for C[C@H](N)CCP(=O)(O)O ?
Epigenetic derep: inactive

What do the screens show for `CCN1C(=NCc2cccc(Cl)c2)N[C@@H](c2cccc(C(F)(F)F)c2)C(C(=O)OC)=C1C`?
PINK1 expr mod: inactive

How did O=S(=O)(Nc1c(Br)cc(Br)c2cccnc12)C1CC1 do in these assays?
A549 tox-1: inactive; Nrf2 inh: inactive; PINK1 expr mod: inactive

Results for COc1ccc(NC(=O)c2cc(-c3ccc(F)cc3)no2)cc1OC ?
Epigenetic derep: inactive; A549 tox-1: inactive; Nrf2 activator: inactive; Nrf2 inh: inactive; PINK1 expr mod: inactive

How did COc1ccc(-c2c([C@H]3[C@H]4C=CC[C@@H](C)[C@@H]4C(=O)N3Cc3ccccc3)ccc3ccccc23)cc1 do in these assays?
Epigenetic derep: inactive; A549 tox-1: inactive; Nrf2 activator: inactive; Nrf2 inh: inconclusive; PINK1 expr mod: inactive

Results for CCOC(=O)c1c(C)nc2sc3c(=O)n(-c4ccc(C)cc4)cnc3c2c1-c1ccc(OC)cc1 ?
Epigenetic derep: inactive; A549 tox-1: inactive; Nrf2 activator: inactive; Nrf2 inh: inactive; PINK1 expr mod: inactive

Results for COc1cccc(C(=O)Nc2c(C(=O)NC(C)(C)C)oc3ccccc23)c1 ?
Epigenetic derep: inactive; A549 tox-1: inactive; Nrf2 activator: inactive; Nrf2 inh: inconclusive; PINK1 expr mod: inactive; FLuc enzyme inh: inactive; A549 tox-2: inactive; Nrf2 ARE inh: inactive

Results for Cc1ccc(C(=O)NCc2cccc(C(F)(F)F)c2)cc1S(=O)(=O)N1CCCCC1 ?
A549 tox-1: inactive; Nrf2 activator: inactive; Nrf2 inh: 3.7µM; PINK1 expr mod: inactive; FLuc enzyme inh: inactive; A549 tox-2: inactive; Nrf2 ARE inh: inconclusive

How did O=c1c2cccc3c2c(nn1CN1CCOCC1)-c1ccccc1-3 do in these assays?
Epigenetic derep: inactive; A549 tox-1: inactive; Nrf2 activator: inactive; Nrf2 inh: 3.7µM; PINK1 expr mod: inactive; FLuc enzyme inh: inactive; A549 tox-2: inactive; Nrf2 ARE inh: 8.2µM

What do the screens show for `Cc1ccc(NS(=O)(=O)c2cccc(Cl)c2)cc1C`?
A549 tox-1: inactive; Nrf2 inh: inactive

Results for Cc1cc2sc3ccc(C#CC4(O)CCCCC4)cc3c(=O)c2cc1C ?
A549 tox-1: inactive; Nrf2 activator: inactive; Nrf2 inh: 0.206µM; PINK1 expr mod: inactive; FLuc enzyme inh: 0.0849µM; A549 tox-2: inactive; Nrf2 ARE inh: 9.2µM

What do the screens show for `CN(C)c1ccc(-c2n(C)c3ccccc3[n+]2C)cc1`?
Epigenetic derep: inactive; A549 tox-1: inactive; Nrf2 activator: inactive; Nrf2 inh: 0.29µM; PINK1 expr mod: inactive; FLuc enzyme inh: inactive; A549 tox-2: inactive; Nrf2 ARE inh: inconclusive

What do the screens show for `COc1ccc(NC(=O)N2CCN(c3cccc(C(F)(F)F)c3)CC2)cc1`?
Epigenetic derep: inactive; A549 tox-1: inactive; Nrf2 activator: inactive; Nrf2 inh: inactive; PINK1 expr mod: inactive

Results for CCOC(=O)Cn1c(=O)n(C2CCCCC2)c2nc(-c3ccc(CC)cc3)nc(C(N)=O)c21 ?
Epigenetic derep: inactive; A549 tox-1: inactive; Nrf2 activator: inactive; PINK1 expr mod: inactive

What do the screens show for `Cc1nn(-c2ccccc2)c2c1C(c1ccc(O)c(O)c1)N1C(=N2)C(Nc2ccccc2)=Nc2ccccc21` (configuration not stated)?
Epigenetic derep: inactive; A549 tox-1: inactive; Nrf2 activator: inactive; Nrf2 inh: inactive; PINK1 expr mod: inactive

Results for CCCCOCCCNc1ncnc2c1[nH]c1ccccc12 ?
Epigenetic derep: inactive; A549 tox-1: inactive; Nrf2 activator: inactive; Nrf2 inh: 9.2µM; PINK1 expr mod: inactive; FLuc enzyme inh: inactive; A549 tox-2: inactive; Nrf2 ARE inh: 11.6µM

How did C(=N\Nc1nc(N2CCOCC2)nc(N2CCOCC2)n1)/c1ccco1 do in these assays?
Epigenetic derep: inactive

High-throughput results (PubChem BioAssay)
